From PubChem BioAssay AID463173 (ICCB-Longwood Screening Facility, Harvard Medical School, 2010)
The campaign covered roughly 52,000 compounds. About 4,300 (8.3%) were called active. Shown is part of a subset that was picked to be rich in actives. Unmarked numbers belong to inactive results. Cut-off read from the data, not from the text of the source: active = survival mostly below about 52% (no sharp cut-off); inactive = mostly above about 56%.

These molecules were tested on DeltatarO mutant (assay: S. aureus survival, RN4220 and DeltatarO strains – OD600, teichoic acid synthesis inhibitors, primary screen (AID 463173)). Conditions: S. aureus RN4220 wild type/DeltatarO growth, OD600, 18 h, active compounds read low, screened at 18.75 µg/mL (by protocol).

Compound | survival
CCCc1ccc(C2Sc3ccccc3NC3=C2C(=O)c2ccccc23)cc1 (stereo not drawn) | 94%
CN1C(C(=O)Nc2ccc(OC(F)(F)F)cc2)=CC(c2cccs2)=NS1(=O)=O | 31% (active)
CCCC(=O)N(c1ccc2oc3c(c2c1)CCCC3)S(=O)(=O)c1cc(C)ccc1C | 35% (active)
COc1ccccc1C(=O)NC1(C(F)(F)F)NC(=O)N(CCc2ccccc2)C1=O (stereo not drawn) | 73%
Cc1cc(NC(=O)CCc2nc3cccnc3n2Cc2cccs2)ccc1Br | 50%
CCCC1CC(C)(/C(C)=N\NC(N)=S)OC1=O (stereo not drawn) | 98%
COc1ccc(Cl)cc1Nc1cc(C)nc2nc(-c3ccccc3C)nn12 | 70%
CCOc1ccc2oc(=O)cc(CN3CCN(C(=O)c4cccc(F)c4)CC3)c2c1 | 31% (active)
CCCCN(C)C(=O)Cn1ncc2c([nH]c3ccc(C)cc32)c1=O | 70%
COc1ccc(OC)c(CNC(=O)c2ccc(Sc3ccc(Cl)cc3)c(NC(C)=O)c2)c1 | 83%
O=C1CS/C(=N\N2CCOCC2)N1Cc1ccccc1 | 84%
COc1ccc(-c2nc3cnccn3c2NCc2ccc3c(c2)OCO3)cc1CN1CCOCC1 | 88%
Cc1cc2nc(N(Cc3cccnc3)C(=O)c3ccc(Cl)s3)sc2cc1C | 32% (active)
COc1ccccc1CNC(=O)C1CCN(c2nc3ccc(Cl)cc3[nH]2)CC1 | 25% (active)
CCOc1ccc(CN2C(=O)C(=O)c3cccc(C)c32)cc1OC | 118%
Cc1ccc(CN(C(=O)COc2ccc(C(C)C)cc2)C2CCS(=O)(=O)C2)o1 (stereo not drawn) | 87%
CCOC(=O)c1cc(NC(=O)c2ccc(OC)cc2)c(=O)n2c1oc1ccc(Cl)cc12 | 46% (active)
CCOc1ccc(OCC)c(Nc2nc3ccc(Cl)cc3n3cnnc23)c1 | 65%
CCCN(C(=O)c1cc2c(s1)-c1ccccc1OC2)c1ccc(C(C)C)cc1 | -3% (active)
CC1CCc2nc3ncn(Cc4ccc(Cl)cc4)c(=O)c3cc2C1 (stereo not drawn) | 85%
CC1=C(C(N)=O)C(c2cccc(Br)c2)n2nc(SCc3ccccc3)nc2N1 (stereo not drawn) | 76%
CCOC(=O)c1cc(-c2ccc(F)cc2)n(CCC(=O)Nc2cc(OC)cc(OC)c2)c1C | 71%
COc1ccc2oc(-c3cccc(NC(=O)c4sc5c([N+](=O)[O-])cccc5c4Cl)c3)nc2c1 | 77%

Compound | survival
Cc1ccc2cccc(NC(=O)c3ccc(-c4cccc(Cl)c4)o3)c2n1 | 49% (active)
CCOC(=O)/C(C#N)=C\C1=C(N2CCCC2)CC(C)(C)OC1 | 91%
Cc1cc(C)cc(NC(=O)COCc2cc(-c3ccc4c(c3)OCO4)on2)c1 | 55%
CCOC(=O)c1ccccc1NC(=O)Cn1nnc2sc3c(c2c1=O)CCCC3 | 63%
CCN(CC)CCNC(=O)c1c2c(nc3ccccc13)C(=O)N(C1CCCCC1)C2 | 94%
Cc1ccc(CN(Cc2ccco2)C(=O)c2oc3ccc(C)cc3c2C)cc1 | 54%
COc1ccccc1C(=O)Nc1c(C(=O)N2CCN(c3ccccc3F)CC2)oc2ccccc12 | 92%
CCN(CC)C(=O)Cn1cc(SCC(=O)Nc2ccccc2F)c2ccccc21 | 103%
CC(=O)Nc1ccc(S(=O)(=O)NC2=NCN(CCO)CN2)cc1 | 89%
CCOc1ccccc1NC(=O)c1c(NC(=O)c2cccc(C)c2)sc2c1CCC2 | 74%
COc1cc(C(=O)Oc2c(Sc3ccccc3)c(C)nn2-c2ccccc2)cc(OC)c1OC | 83%
CCCSc1nnc2c(n1)OC(c1ccc(Br)s1)Nc1ccccc1-2 (stereo not drawn) | 53%
Clc1ccc(CNc2cc(-c3ccccc3)nc3nncn23)cc1 | 50%
Cc1ccc(NC(=O)C2CCN(c3ncccn3)CC2)cc1F | 53% (active)
COc1ccccc1CNC(=O)C1CCN(S(=O)(=O)c2ccc3[nH]c(=O)ccc3c2)CC1 | 102%
Cc1cccc(NC(=O)N2CC=C(c3c[nH]c4ccccc34)CC2)c1C | 73%
CC(=O)N1CCOc2cc(S(=O)(=O)Nc3cc(C(F)(F)F)ccc3Cl)c(C)cc21 | 94%
CC(Oc1ccc(F)cc1)C(=O)NCC1(N(C)C)CCCCC1 (stereo not drawn) | 83%
COc1cccc(CN2C(=O)N(c3ccc(C)cc3)C(=O)C2CC(=O)Nc2cc(OC)cc(OC)c2)c1 (stereo not drawn) | 144%
Cc1ccccc1OCC(=O)Nc1nnc(S(=O)(=O)N2CCCC2)s1 | 42% (active)
Cn1c(SCC(=O)N2CCOCC2)ncc(C(=O)Nc2ccc(F)cc2)c1=O | 87%
Cc1cn(C)c(CC(=O)NCc2ccc(Cl)cc2)c1C(=O)O | 102%
Cc1ccc(-c2csc(=Nc3ccccc3)n2Cc2ccc3c(c2)OCO3)cc1C | 112%

Compound | survival
COCCNc1c(-c2ccc(N)cc2)nc2ccc(C)cn12 | 65%
CCS(=O)(=O)N1CCc2cc(C(=O)Nc3cc([N+](=O)[O-])ccc3C)ccc21 | 40% (active)
COc1ccc(C)cc1NS(=O)(=O)c1ccc2oc(=O)c3ncn(C)c3c2c1 | 77%
COc1ccc(C(=O)Nc2nnc(C(C)C)s2)cc1OC | 55%
CCN(c1ccc(Cl)cc1)S(=O)(=O)c1nnc(NC(=O)c2ccco2)s1 | 67%
Cc1ccc(NC(=O)C(Cc2ccccc2)NS(=O)(=O)c2ccc3c(c2)c(=O)n(C)c(=O)n3C)cc1 (stereo not drawn) | 64%
COc1cccc(NC(=O)c2oc3ccccc3c2NC(=O)c2cc3ccccc3o2)c1 | 51%
O=C1OC2(CCCC2)OC(=O)C1=CNc1ccccc1 | 96%
CCOC(=O)c1ccccc1NC(=O)c1sc2ncn(CC)c(=O)c2c1C | 68%
Cc1ccc(NC(=O)c2sc3nc(-c4ccncc4)ccc3c2N)cc1 | 131%
CCc1ccc(NC(=O)CC2C(=O)N(c3ccc(Cl)cc3)C(=O)N2Cc2ccco2)cc1 (stereo not drawn) | 91%
COc1ccc(C(=O)Nc2ccc3nc(N4CCCCC4)cc(C)c3c2)c(OC)c1 | 44% (active)
CCOc1ccc(-c2ncccc2O)cc1 | 105%
COc1ccc(CCNC(=O)c2ccc(Cn3c(=O)c4ccccc4n(Cc4ccccc4Cl)c3=O)cc2)cc1OC | 80%
COc1cccc(CNC(=O)c2nnc(Cc3ccc(Cl)cc3)o2)c1 | 91%
O=C(Nc1nc2n(n1)C(c1ccc(F)cc1)C=C(c1ccccc1)N2)c1cccc([N+](=O)[O-])c1 (stereo not drawn) | 99%
Cc1ccc(-n2nc(C)c3c(C(F)(F)F)cc(-c4cccnc4)nc32)cc1C | 42%
COCCNC(=O)C(=O)NCC(c1cccnc1)N1CCN(c2ccccc2OC)CC1 (stereo not drawn) | 64%
COc1ccc(N2CCN(C(=O)c3cn(C)c4ccc(S(=O)(=O)N(C)C5CCCCC5)cc4c3=O)CC2)cc1 | 93%
COc1ccc(CCNC(=O)c2cc3c(=O)n4ccccc4nc3n2C)cc1 | 61%
COc1cccc(CNC(=O)CCCn2c(=O)c3cccn3c3ccc(F)cc32)c1OC | 43% (active)
COc1ccccc1CNC(=O)c1ccc(CSc2nc3ccncc3n2Cc2ccccc2C)cc1 | 74%
